Bioassay records as filed in PubChem.
A selection: hits, their analogues and other compounds. The true share with any hit is near 18%.
LDHA inh – inhibitors of human lactate dehydrogenase A; P00338; purified LDHA, NADH/diaphorase-resazurin fluorescence; stronger effect = lower value; activity change, % (values are at about 110 or 230 µM); 480,000 compounds, 0.15% hits; AID 1347041; in the data active means activity change below about -30%; inconclusive means mostly about -25% to -30%
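Resorufin fluorescence (ex540/em590), read at 0 and 20 min after diaphorase/resazurin addition, reports the NADH left after a 5 min room-temperature reaction of 2 nM human LDH5 with 0.06 mM NADH and 0.2 mM pyruvate.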
DT40 TDP1 no CPT – qHTS for Inhibitors of human tyrosyl-DNA phosphodiesterase 1 (TDP1): qHTS in cells in absence of CPT. DT40 Tdp1-/- hTDP1 cells, no CPT, ATP luminescence, 48 h. Potency, µM (series often up to 46.2 µM), hits mostly inhibitors. 420,000 compounds, 15% hits; further: nearly all actives have a fitted effect of over 55% in size
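Camptothecin absent (DMSO only). Human TDP1-complemented DT40 knockout cells, 400 cells/well, 37 °C for minimum 48 hr; ATP measured via CellTiter-Glo, 30 min dark incubation, luminescence.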
RORgamma inh – inhibitors of mouse ROR gamma transcriptional activity; Drosophila S2 Gal4-RORgamma UAS-luciferase reporter, 20 h; P51450; 310,000 compounds, 5.4% hits; Potency, µM (top dose mostly 53.6 µM), actives largely listed as inhibitors; further: nearly all actives have a fitted effect of over 60% in size
Target sequence (P51450 whole entry, looked up, the tested form may be a part): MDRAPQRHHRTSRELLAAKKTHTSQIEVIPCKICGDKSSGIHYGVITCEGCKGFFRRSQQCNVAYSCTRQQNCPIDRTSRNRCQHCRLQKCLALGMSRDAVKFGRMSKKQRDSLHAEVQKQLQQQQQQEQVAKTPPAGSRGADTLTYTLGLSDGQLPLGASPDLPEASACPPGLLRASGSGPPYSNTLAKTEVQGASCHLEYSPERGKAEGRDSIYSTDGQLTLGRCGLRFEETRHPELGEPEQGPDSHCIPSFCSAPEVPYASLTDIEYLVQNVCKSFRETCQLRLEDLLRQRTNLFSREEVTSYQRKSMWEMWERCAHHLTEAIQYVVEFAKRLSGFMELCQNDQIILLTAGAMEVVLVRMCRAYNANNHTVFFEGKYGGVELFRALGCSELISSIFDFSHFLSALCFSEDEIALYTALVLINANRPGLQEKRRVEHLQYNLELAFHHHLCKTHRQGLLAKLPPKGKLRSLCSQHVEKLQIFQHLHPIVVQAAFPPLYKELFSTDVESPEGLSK
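ROR gamma transcriptional activity was tracked as Gal4-UAS luciferase output in stably transfected Drosophila Schneider cells, with compound added 1 hr before 700 uM copper sulfate induction and a 20 hr ambient-temperature incubation.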
Gal4-VP16 FLuc – counter-screen for ROR gamma inhibitors: Gal4-VP16 reporter. Drosophila S2 Gal4-VP16 UAS-luciferase, luminescence, 20 h. Potency, µM (doses to about 53.6 µM), hits mostly inhibitors. 310,000 compounds, 3.5% hits. AID 2546;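 further: Gal4-VP16 expression switched on by copper sulfate through the metallothionein promoter; nearly all actives have a fitted effect of over 50% in size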
IL-1B inflam inh – inflammasome signaling inhibition, IL-1 beta readout. AID 743279. THP-1 LPS/ATP IL-1B secretion, AlphaLISA, 16 h; stronger effect = lower value. activity change, % at 57.5 µM. 360,000 compounds, 4.7% hits; in the data active means activity change below about -50%; inconclusive means mostly about -30% to -49%
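Secreted IL-1B measured by AlphaLISA bead assay after 16 h compound exposure of THP-1 cells; compounds (final up to 57.5 uM) added 1 h before LPS (250 ng/mL) and ATP (1.25 mM) stimulation; lower signal means less secretion.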
TDP1 cell CPT – growth inhibition of DT40 Tdp1-/-;hTDP1 cells with camptothecin (screen for TDP1 inhibitors) | Potency, µM (titrated, usually from 46.2 µM), usual class: inhibitors | chicken DT40 Tdp1-/-;hTDP1 cells + 20 nM CPT, ATP luminescence, 48 h | 420,000 compounds, 12% hits; further: nearly all actives have a fitted effect of over 55% in size
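Chicken DT40 Tdp1-/- cells stably complemented with human TDP1 were seeded at 400 cells/well in medium containing 20 nM camptothecin, exposed to pin-transferred compounds, and grown at 37 °C for at least 48 hr. Viability was read as ATP luminescence.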
Hits are given with their value; n = inactive; u = inconclusive; x = not tested or not shown; [ ] = another dose, or the depositor's remark. Unless noted, the call rests on the fitted dose curve; in most records, active means well fitted curve in the direction sought with a large enough effect; inconclusive means small, poorly fitted or top-dose-only effect, or another doubt; inactive means no such curve, though single readings can be large; an effect the other way counts as inactive or inconclusive.

SMILES	LDHA inh	DT40 TDP1 no CPT	RORgamma inh	Gal4-VP16 FLuc	IL-1B inflam inh	TDP1 cell CPT
COc1ccc(CCNC(=O)CCC(=O)N2CC(C)Oc3ccc(Cl)cc32)cc1OC (stereo not drawn)	n	u	u	n	n	18µM
O=C(CC(=O)c1ccccn1)c1ccccc1	n	16µM	x	x	n	21µM
N#C/C(=C\C1=C(N2CCOCC2)C(=C/c2cccc([N+](=O)[O-])c2)/CC1)C(=O)Nc1ccccc1F	n	10µM	n	n	n	9.2µM
CSc1ncc(CN2CCc3c([nH]c4ccccc34)C2c2cccc(C)n2)cn1 (stereo not drawn)	n	25.9µM	n	n	n	u
Cc1cc(C(=O)N2CC=C(c3ccccc3)CC2)c2ccccc2n1	n	0.92µM	x	x	n	0.58µM
O=S(=O)(c1ccc(NC(=S)N2CCCCC2)cc1)N1CCCCC1	n	u	x	x	n	u
COC(=O)c1cc(-c2ccco2)nc2onc(-c3ccccc3)c12	n	x	x	x	x	x
CC(Nc1nc(-c2ccc(F)cc2)cs1)c1nc2cc(Cl)c(Cl)cc2n1CCCO (stereo not drawn)	n	u	x	x	n	u
CCN(CC)C(=O)C1=C(C)N(Cc2ccc(OC)cc2)C(=O)C(CC(=O)NCC2CCCCC2)C1 (stereo not drawn)	n	20.6µM	x	x	n	u
CCn1c(=O)c2cc(C(=O)Nc3ccccc3OC)sc2c2ccccc21	n	21µM	n	n	n	15µM
Cc1ccc2nc(=O)c(NNc3ccccc3)cnc2c1	n	10µM	n	n	n	u
COc1cc(C2CC(=O)Nc3c(-c4ccccc4)nsc32)c(OC)c2c1OCO2 (stereo not drawn)	n	x	x	x	x	x
COc1ccc(NC(=O)Cc2cnc(-n3cccc3)s2)cc1	n	x	x	x	x	x
Nc1nonc1C(=O)N1CCCN(C(=O)Nc2ccc(Cl)cc2)CC1	n	x	x	x	x	x
COc1ccc(NC2=C(NC(C)=O)C(=O)c3ccccc3C2=O)cc1	n	18µM	n	n	n	13µM
Cc1nnnn1/C(=C\c1ccccc1)C(=O)OCC(=O)N(C)C1CCS(=O)(=O)C1 (stereo not drawn)	n	n	11.2µM	n	u	n
O=C(NCc1ccc2c(c1)OCO2)c1ccc(N2CCCN(Cc3ccccc3)C2=O)cc1	n	x	x	x	x	x
Cc1ccc(CC(=O)NC2CCC(C)CC2)cc1 (stereo not drawn)	n	x	x	x	x	x
OCCOc1ccc(CNc2nc(-c3ccccc3)nc3ccccc23)cc1	n	x	x	x	x	x
Nc1c(C(=O)Nc2ccccc2Cl)nnn1-c1ccc2c(c1)OCCO2	n	u	0.0562µM	u	n	u
COc1ccc2c(c1)c(C(C(=O)O)N1CCN(Cc3ccccc3)CC1)cn2CCC(=O)O (stereo not drawn)	n	x	x	x	x	x
COc1ccc2c(-c3ccc(OCCN4CCOCC4)cc3)c(-c3ccccc3OC)sc2c1	n	20.6µM	x	x	n	20.6µM
O=C(Cc1ccc(F)cc1)N1CCC(c2nc3c(nnn3Cc3ccccc3F)c(=O)[nH]2)CC1	n	x	x	x	x	x
COC(=O)c1ccccc1NC(=O)N1CC(C)Oc2ccc(C)cc21 (stereo not drawn)	n	x	x	x	x	x
COc1ccc(C(=O)Nn2c(CC(C)C)nc3cc(Cl)ccc3c2=O)c(OC)c1	n	20.6µM	n	n	n	u
SMILES	LDHA inh	DT40 TDP1 no CPT	RORgamma inh	Gal4-VP16 FLuc	IL-1B inflam inh	TDP1 cell CPT
Cc1ccc2[nH]c(C(=O)NC(C)c3ccccc3)cc2c1 (stereo not drawn)	n	x	x	x	x	x
O=C(COC(=O)c1ccccc1C(=O)c1ccc(Cl)cc1)NCc1ccccc1	n	18.4µM	n	n	-69.1	u
COc1ccc(C(C(=O)NCc2ccccc2)n2c(-c3ccccn3)nc3ccccc32)cc1 (stereo not drawn)	n	u	x	x	n	16µM
CCOC(=O)c1cc2cccc(C(C)C)c2[nH]1	n	x	x	x	x	x
CCCCCCNC(N)=S	n	x	x	x	x	x
O=C(CSc1nc2ccccc2c(=O)n1-c1ncn[nH]1)Nc1cccc(F)c1	n	x	x	x	x	x
COc1cc(NC(=S)NCC2CCCO2)c(OC)cc1Cl (stereo not drawn)	n	n	10µM	18µM	n	n
Cc1ccc(NC(CC(=O)c2ccccc2)C(=O)O)cc1Cl (stereo not drawn)	n	n	n	n	n	u
Cc1nn(C)cc1S(=O)(=O)Nc1ccn(Cc2c(F)cccc2Cl)n1	n	x	x	x	x	x
O=C(O)c1ccc(Nc2ncnc3scc(-c4ccccc4)c23)cc1	n	4.1µM	n	n	n	2.6µM
CN(C)/C=C(\C#N)C(=O)N/N=C(\CC(=O)C(F)(F)F)c1ccco1	n	n	4.47µM	n[10 µM]	n	n
Cc1ccc2c(c1)C=CC(C#N)N2C(=O)c1ccccc1 (stereo not drawn)	n	1.8µM	n	n	n	1.6µM
Cc1ccc(-c2cc3c(SCC(=O)N4CCN(c5ccccc5F)CC4)nccn3n2)cc1	n	x	x	x	x	x
COc1ccc(-c2csc(NC(C)c3nc4cc(Cl)c(N5CCCCC5)cc4n3CCCO)n2)cc1 (stereo not drawn)	n	u	x	x	u	26µM
COc1ccc2c(C)nc(N/C(N)=N/S(=O)(=O)c3ccc(C)cc3)nc2c1	n	u	n	n	u	u
O=C1/C(=C\c2ccccc2)CCC/C1=C/c1ccccc1	n	18µM	x	x	n	21µM
Cc1ccc(C(=O)N2CC=C(c3ccccc3)CC2)o1	n	u	x	x	n	u
CC(Sc1ccc2c(c1)OCCO2)C(=O)c1ccc(F)cc1 (stereo not drawn)	n	x	x	x	x	x
